# Compound activity from PubChem BioAssay.
# BAZ2B inh: BAZ2B (human) inhibition; Q9UIF8; AlphaScreen BAZ2B-H3K14Ac peptide displacement; Potency, µM (series often up to 114 µM), most hits filed as inhibitors; 360,000 tested, 4.4% active; also: nearly all actives have a fitted effect of over 60% in size
#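 BAZ2B (50 nM) with biotin-H3(5-23)K14Ac peptide (50 nM) in PBS pH 7.4, 0.01% Tween-20, preformed 30 min, then compound 30 min at room temperature; top concentration 110uM. AlphaScreen streptavidin donor/nickel chelate acceptor beads (10 ug/mL final), 20 min dark, signal read.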
# Sfp inh: inhibitors of Bacillus subtilis Sfp phosphopantetheinyl transferase; Q9F4F7; Biochemical Sfp PPTase activity, qHTS; Potency, µM, actives largely listed as inhibitors; 310,000 tested, 3.5% active;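 also: the enzyme is Sfp with the accession as filed and its product quenches rhodamine fluorescence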
#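 After 15 min at room temperature with compound, 15 nM Sfp received 5 uM rhodamine-CoA plus 12.5 uM BHQ-2-ybbR (50 mM Hepes pH 7.6, 10 mM MgCl2). Rate came from the fluorescence difference over 30 min, ex 525/em 598 nm.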
# HP1b binding inh: inhibitors of HP1-beta chromodomain binding to methylated histone tails; Potency, µM (series often up to 114 µM), hits mostly inhibitors; 390,000 tested, 0.56% active; P83916; AlphaScreen HP1-beta / biotin-H3K9me3 peptide binding; also: nearly all actives have a fitted effect of over 70% in size
# Target sequence (P83916 whole entry, looked up): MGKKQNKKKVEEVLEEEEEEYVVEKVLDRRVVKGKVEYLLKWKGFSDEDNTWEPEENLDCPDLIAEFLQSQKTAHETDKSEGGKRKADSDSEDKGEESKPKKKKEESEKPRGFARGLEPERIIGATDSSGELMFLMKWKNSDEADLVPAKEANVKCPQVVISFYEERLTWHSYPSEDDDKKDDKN
#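 Compound inhibition of the preformed complex between 50 nM HP1-beta and 50 nM biotinylated H3K9me3 peptide was read by AlphaScreen. Buffer was PBS pH 7.4 with 0.01% Tween-20. Incubations ran 30 min at room temperature, with 10 ug/mL donor/acceptor beads.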
# G9a inh: blocks human histone lysine methyltransferase G9a; Q96KQ7; G9a H3K9 monomethylation, AlphaScreen, 2 h; Potency, µM (doses to about 102 µM), hits mostly inhibitors; 350,000 tested, 8.8% active; AID 504332; also: nearly all actives have a fitted effect of over 75% in size
# Target sequence (Q96KQ7 913-1193 limits assumed): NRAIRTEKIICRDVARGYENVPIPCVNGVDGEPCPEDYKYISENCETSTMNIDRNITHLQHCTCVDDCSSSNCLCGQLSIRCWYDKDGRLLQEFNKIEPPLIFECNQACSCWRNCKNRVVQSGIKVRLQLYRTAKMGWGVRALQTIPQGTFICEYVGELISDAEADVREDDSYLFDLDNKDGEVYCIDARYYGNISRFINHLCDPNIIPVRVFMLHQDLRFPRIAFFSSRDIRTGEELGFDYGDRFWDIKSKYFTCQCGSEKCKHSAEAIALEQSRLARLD
#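 Signal arises when biotinylated H3K9 peptide, once monomethylated, bridges streptavidin donor and antibody-captured acceptor beads. Enzyme at 20 nM was preincubated 15 min with test compounds; peptide 500 nM and SAM 20 uM then reacted for 2 h.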
# JMJD2A Tudor: blocks the human JMJD2A Tudor domain; AlphaScreen JMJD2A-Tudor / H3K4me3 peptide binding; Potency, µM (top dose mostly 114 µM), most hits filed as inhibitors; 390,000 tested, 4.4% active; AID 504339; also: nearly all actives have a fitted effect of over 50% in size
# Numbers stand for hits; i = inactive; ? = inconclusive; nt = no result shown; ! = a repeat was not active; [ ] = remark or other dose. This is a sample that favours compounds with a hit; in the whole collection about 12% have one here. Calls follow the shape of the dose curve; as a rule, active = well fitted curve in the direction sought with a large enough effect; inconclusive = small, poorly fitted or top-dose-only effect, or another doubt; inactive = no such curve, though single readings can be large; an effect the other way counts as inactive or inconclusive.
SMILES,BAZ2B inh,Sfp inh,HP1b binding inh,G9a inh,JMJD2A Tudor
COc1ccc(C2=NN(C(=O)CSc3nnc(C)c(=O)n3N)C(c3ccco3)C2)cc1 (stereo not given),?,i,i,?,i
CC(=O)Nc1ccc(S(=O)(=O)NCC(=O)OCc2ccccc2)cc1,i,i,i,i,i
O=C(O)CC1C(=O)NCCN1CCCc1ccccc1 (stereo not given),i,i,i,28.2µM,i
COc1ccc(Cc2nc3ccccc3n2CC(=O)N/N=C/c2ccc(C)cc2O)cc1OC,56µM,i,i,?,?
COc1ccc(-n2c(=O)c(-c3ccc(F)c(F)c3)nc3cncnc32)cc1,nt,i,nt,i[0.501 µM],nt
Cc1nc(Cl)c(N=Cc2cccc([N+](=O)[O-])c2)c(Cl)n1,i,i,i,i,i
FC(F)(F)c1ccccc1NC(=S)N1CCCC1,i,?,i,i,i
O=C(Nc1nc(-c2ccccn2)cs1)c1ccc2c(c1)OCCO2,22µM,i,i,i,56µM
CCOC(=O)C1=C(C)N(C)C(=O)C1CC(=O)O (stereo not given),i,i,i,i,56.2µM
O=C(O)c1cc(C(=O)O)cc(N2C(=O)CSC2=S)c1,?,i,i,18µM,i
CCC(=O)c1ccc(OCC(=O)Nc2cc(S(=O)(=O)N3CCCCC3)ccc2N2CCN(CC)CC2)cc1,i,nt,i,10µM,i
Fc1ccc(-c2csc3ncnc(Nc4ccc(N5CCOCC5)cc4)c23)cc1,39.8µM,i,i,i[0.501 µM],?
CCn1ncc(Cl)c1C(=O)NC(=S)Nc1ccccc1Br,i,i,i,i,i
Cn1c(SCC(=O)c2ccc3c(c2)OCO3)nnc1C1COc2ccccc2O1 (stereo not given),i,i,i,?,50.1µM
COc1ccccc1NCC(=O)N/N=C(\C)c1ccc(Br)s1,i,i,i,?,i
S=C(Nc1ccccc1)c1ccccn1,35.5µM,44.7µM!,?,i[12.7 µM],56.2µM
O=C(NC(=Nc1nc2ccccc2o1)NC(=O)c1ccccc1)c1ccccc1,i,?,i,i,i
Cc1ccc(S(=O)(=O)CC(c2ccccc2)N2CCCCC2)cc1 (stereo not given),i,i,i,50µM,i
COc1ccc(CN(Cc2ccccc2)C(=O)c2ccccc2O)cc1,nt,nt,nt,nt,i
COc1ccc(/C=C2\CCc3ccccc3C2=O)cc1CN1CCOCC1,?,i,i,35µM,?
CCOC(=O)c1cc(CC)sc1NC(=O)COc1ccccc1C,i,nt,i,i,i
CCOc1ccc(C(=O)Nc2cc3c(cc2N2CCCC2)n(CC)c(=O)n3CC)cc1OCC,?,i,i,44.7µM,i
Cc1ccc2c(c1)C(=O)OC(C(=O)Nc1ncc(Cc3ccccc3Cl)s1)C2 (stereo not given),i,nt,i,i,i
Cc1oc2ncnc(N3CCOCC3)c2c1C(=O)N1CCN(c2cccc(C(F)(F)F)c2)CC1,i,nt,i,i,i
O=S(=O)(Nc1ccccc1O)c1cccc2cccnc12,i,i,i,?,i
SMILES,BAZ2B inh,Sfp inh,HP1b binding inh,G9a inh,JMJD2A Tudor
CCOC(=O)C1Nc2ccc(C)cc2C2C=CCC12 (stereo not given),nt,nt,i,nt,56.2µM
CCCCn1c(N)c(N(CCOC)C(=O)c2cc(-c3ccc(F)cc3)nc3ccccc23)c(=O)[nH]c1=O,i,nt,i,44.7µM,i
O=C(O)c1ncn(Cc2ccc(Br)cc2)c1C(=O)O,31.6µM,50.1µM,i,3.98µM,i
Nc1ccc(Oc2ccc([N+](=O)[O-])cc2[N+](=O)[O-])cc1,i,i,?,?,?
COc1ccc(-c2ccc(CCC(=O)O)n2-c2ccccc2O)cc1,?,79µM,i,?,?
CCCCn1c(N)c(N(CC(C)C)C(=O)CSc2n[nH]c(-c3ccc(C)cc3)n2)c(=O)[nH]c1=O,i,nt,i,?,i
CCCc1nc2c(ccc3ccccc32)cc1CC,i,i,i,i,i
Cc1ccc2cc(CN(Cc3ccco3)C(=O)c3cccs3)c(=O)[nH]c2c1,i,25µM,i,i[12.7 µM],i
C#CCOCCOCCOCCNc1nc(N2CCN(C(=O)[C@H](CCCN=C(N)N)n3cc(C(N)[C@@H](C)CC)nn3)CC2)nc(N2CCN(C(=O)[C@H](CCCCN)n3cc([C@@H](N)CC(N)=O)nn3)CC2)n1 (stereo not given in full),nt,nt,i,nt,89.1µM
CCOCCCn1c(SCc2nc3sc(C(=O)O)c(C)c3c(=O)[nH]2)nnc1-c1ccc(Cl)cc1,i,i,i,20µM,?
Cc1cccn2c(Nc3ccccc3)c(-c3ccc(N4CCOCC4)cc3)nc12,i,nt,i,i,i
CCOc1ccc(CN2CCNC(=O)C2CC(=O)NCc2ccccn2)cc1 (stereo not given),i,i,i,?,i
O=C1/C(=C\c2cc(Br)cc(Br)c2O)SC(=S)N1Cc1ccccc1,10µM,63µM,32µM,i[2.33 µM],28µM
Cn1c(=O)c2c(nc(CN3CCN(C(=O)c4ccco4)CC3)n2Cc2cccc(Cl)c2)n(C)c1=O,nt,i,i,?,i
CCSC(=O)N=Nc1ccc(O)cc1,nt,nt,?,nt,56.2µM
CCCS(=O)(=O)c1c(S(=O)(=O)CCC)c2c3ccccc3ccn2c1C(=O)OC,i,i,i,?,i
COc1ccc(-n2c(Cn3nnc4ccccc43)nnc2SCC(=O)O)cc1,nt,i,i,i,i
COCCCN(CC(=O)Nc1ccc(N2CCOCC2)cc1)S(=O)(=O)c1ccc(Cl)cc1,nt,i,?,?,79µM
Cc1cc(C)cc(C(=O)NC(=S)Nc2ccc(Cc3ccncc3)cc2)c1,?,i,?,22.4µM,?
CCN1CCN(C(C)CCc2ccccc2)CC1 (stereo not given),i,i,i,?,i
COc1ccc(NC(=O)Cn2c(=O)n(-c3cccc(C)c3)c(=O)c3c2c2cc(C)ccc2n3C)cc1Cl,i,nt,i,i,i
Cc1ccc(-c2ccc(/C=N/n3cnnc3)o2)cc1Cl,i,i,i,i[12.7 µM],?
CC1(C)CC(=O)C2=C(C1)O[C@@]1(CCCCN3C(=O)c4ccccc4C3=O)Cc3cc(C#N)ccc3C2O1,i[22.9 µM],i,nt,nt,nt
COc1ccc(NC2CCCN(C(=O)c3ccc(C(C)=O)cc3)C2)cc1 (stereo not given),i,i,i,i,i
NC(=O)/C=C/C(=O)Nc1ccc(Cl)cc1,i,i,i,11µM,i
CCn1cc(C(=O)O)c(=O)c2cnc(N3CCN(C(=S)Nc4ccccc4Cl)CC3)nc21,i,i,i,56µM,i
O=C(CN1C(=O)/C(=C/c2ccco2)SC1=S)Nc1ccc(C(=O)O)c(O)c1,28µM,50µM,i,nt,i
